This is part of a sample that, as a whole, favours compounds with a hit. Of some 83,000 tested, about 20% had one in any assay.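 The endpoint reported here, percent growth, reads 100 for growth as untreated, 0 for no net growth and -100 for all cells dead.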 A number with no mark means an inactive call. Activity calls are given as the source filed them. How the source made its calls: active means growth percent below 10; inactive means the rest.
Legend:
Test in all cases: NCI-60 one-dose screen, 48 h (100 = growth as untreated, 0 = no growth, -100 = all killed)
Conditions in all cases: 10 µM unless noted
[1] = system: T-47D breast
[2] = system: BT-549 breast
[3] = system: MDA-MB-435 melanoma
[4] = system: SW-620 colon
[5] = system: MCF7 breast
[6] = system: HCT-116 colon
[7] = system: HCC-2998 colon
[8] = system: KM12 colon

| Structure (SMILES) | growth [1] | growth [2] | growth [3] | growth [4] | growth [5] | growth [6] | growth [7] | growth [8] |
| --- | --- | --- | --- | --- | --- | --- | --- | --- |
| CC(=O)Oc1ccc(CCN2C(=O)CSC2=S)cc1 | 41.2% | 95.9% | 69.2% | 47.1% | 33.3% | 75.6% | 108% | 22.3% |
| COc1cc(/C=N/n2cnc3oc(-c4ccccc4)cc3c2=N)cc(CN2CCN(C)CC2)c1O | 99.4% | 120% | 98.6% | 101% | 89.3% | 80.6% | 108% | 87.2% |
| COc1ccc(Cn2cc3c(c2-c2cc(OC)c(OC)c(OC)c2)CCCc2cnoc2-3)cc1 | 39.1% | 63.3% | -48.2% (active) | 25.6% | 11.5% | 19% | 32.4% | 29% |
| Nc1nc(-c2cccc([N+](=O)[O-])c2)c(N=Nc2ccccc2[N+](=O)[O-])s1 | 42.3% | 34.4% | 67.7% | 6.99% (active) | 82.2% | -13.8% (active) | 84.9% | 54.2% |
| COc1cc(/C=C/C(=O)c2ccc(NC(=O)COc3cccc4cccnc34)cc2)cc(OC)c1OC | 90.2% | 81.7% | 88.3% | 69.8% | 20.6% | 23.9% | 112% | 85.8% |
| COc1cc(/C=C/C(=O)c2ccc(NC(=O)CSc3nnc(-c4ccc5nc(-c6ccccc6)[nH]c5c4)o3)cc2)cc(OC)c1OC | 89% | 81.6% | 94.1% | 98.8% | 43.9% | 40.8% | 111% | 90% |
| Cn1cc(-c2nn3cc(-c4cccnc4)nc3s2)c2cc(F)ccc21 | 65% | 92% | 29.7% | 80.3% | 37.8% | 91% | 96.6% | 76.4% |
| CC[C@]12C=CCN3CC[C@]4(C(=C(C(=O)OC)C1)Nc1cc5c(cc14)[C@@H]1[C@H](O5)[C@@H](O)[C@@]4(CC)CC(C(=O)OC)=C5Nc6cc(OC)ccc6[C@@]56CCN1[C@@H]46)[C@@H]32 | 9.28% (active) | 37.8% | -12.5% (active) | 3.27% (active) | 6.01% (active) | -87.2% (active) | -58.7% (active) | 9.56% (active) |
| C#C[C@]1(O)CC[C@H]2[C@@H]3CC=C4c5sc(Nc6cccc(Cl)n6)nc5CC[C@]4(C)[C@H]3CC[C@@]21C | 25.8% | 24.1% | -65.8% (active) | -61% (active) | -70.4% (active) | 10.1% | 24.2% | -10.8% (active) |
| CN(C)C(=O)c1ccccc1-n1cnc2ccccc2c1=O | 99.2% | 117% | 95% | 102% | 96.4% | 100% | 99.9% | 101% |
| O=c1[nH]c2cc(Cl)ccc2n1C1CCN(c2ccc3nnc(Cl)n3n2)CC1 | 86.6% | 94.2% | 98.4% | 93.4% | 81.1% | 106% | 100% | 96.5% |
| CCCCCCCCCC[C@@H](C)[C@@H]1CC(=O)N[C@H]([C@@H](C)O)C(=O)N[C@@H](C)C(=O)N[C@H](C)C(=O)N[C@@H](CCC(N)=O)C(=O)N[C@H](Cc2ccc(O)cc2)C(=O)N[C@@H](C(C)CC)C(=O)O1 (some centres not stated) | 28% | 72.1% | 75.3% | 81.9% | 38.9% | 64.6% | 68.3% | 81.4% |
| COc1ccc2c(c1)oc1c3[nH]c4ccccc4c3c3c(c21)C(=O)N(O)C3=O | 10.8% | 40.9% | 53.2% | 34.3% | 15.7% | 21.5% | 84.7% | 48% |
| CCOC(=O)c1c(Nc2ccccc2)nn2c(-c3ccc(OC)c(OC)c3)ccnc12 | 41.3% | 112% | 69.6% | 40.9% | 55% | 42.7% | 52.2% | 44.9% |
| CC1COc2c(N3CCN(C)CC3)c(F)cc3c(=O)c(C(=O)N/N=C/c4cc[nH]c4)cn1c23 (configuration not stated) | 47.2% | 59.5% | 12.2% | -46.4% (active) | -5.35% (active) | -80.1% (active) | 22.6% | 46.4% |
| C=C(C)C(=O)O[C@H]1C[C@@]2(C)OC(=CC2=O)/C(C)=C\[C@H]2OC(=O)C(=C)[C@H]12 | -0.517% (active) | -9.12% (active) | -57.4% (active) | -41.7% (active) | 11.7% | -68.5% (active) |  | -8.25% (active) |
| CC(c1ccccc1)N1C(=O)/C(=C/c2csc(C#N)n2)SC1=S (configuration not stated) | 69.2% | 90.5% | 94.4% | 74.1% | 36.6% | 67.6% | 107% | 103% |
| Cc1ccc(NC(=O)c2ccc(CN3CCN(C)CC3)c(I)c2)cc1Oc1ccc(-c2[nH]nc3ncnc(N)c23)cc1 | 112% | 103% | -67.5% (active) | -67.3% (active) | -27% (active) | -26.6% (active) | 108% | 20.7% |
| COC[C@@]1(C)CC[C@]2(C)CC[C@]3(C)C(=CC[C@@H]4[C@@]5(C)CCCNC(C)(C)[C@@H]5CC[C@]43C)C2C1 (some centres not stated) | 70.5% | 87.4% | 44.2% | 53.2% | 23.9% | 40.1% | 58.8% | 61.4% |
| CC1(COc2ccc3ncc(C#Cc4cncc(C(=O)Nc5cc(C(C)(C)C)on5)c4)n3n2)COC1 | 32.5% | 81.3% | 50% | 38.2% | 40.5% | 17.9% | 49.7% | 15% |
| COc1ccc(C(=O)c2c(N)c(C#N)cn2-c2cccc(OC)c2)cc1 | 16% | 41.9% | -37.3% (active) | 9.11% (active) | 17.5% | 16.8% | 56.1% | 23.7% |
| CCOC(=O)C1=C(C)Nc2nc3ccccc3n2C1c1ccccc1 (configuration not stated) | 95.5% | 101% | 96.6% | 87.8% | 87.8% | 69.1% | 114% | 98.1% |
| COc1ccc(-c2nc3cc(Cl)c(Cl)cc3n2CC(=O)N=Nc2c(O)[nH]c3ccccc23)cc1 | 57.8% | 78.3% | 68.8% | 62.4% | 45.7% | 22.6% | 66% | 68.2% |
| Brc1cccc(/C=N/Nc2nc(N/N=C/c3cccc(Br)c3)nc(N3CCOCC3)n2)c1 | 56.4% | 52.7% | 33.4% | 24.7% | 22.1% | 21.2% | 31.5% | 30.3% |
| C=C(C)[C@@H]1CC[C@]2(C)[C@H](CC=C3[C@@H]4CC(C)(C)CC[C@]4(C(=O)NCC#CCN4CCN(C)CC4)CC[C@]32C)[C@@]1(C)CCC#N | 61.7% | 69.3% | 24.2% | 43.8% | 27% | 17.5% | 55.2% | 43.6% |
| Oc1ccc(CSc2nnc(-c3ccncc3)o2)c2cccnc12 | 15.8% | 23.7% | 13.4% | 16.4% | 4.01% (active) | 8.9% (active) |  | 14.2% |
| CN1CCN(Cc2ccc(NC(=O)c3cncc(C#Cc4cnc5ccc(O[C@H]6CCOC6)nn45)c3)cc2C(F)(F)F)CC1 | 16.2% | -33.9% (active) | -86.8% (active) | -32.4% (active) | -62.6% (active) | -88.1% (active) | -61.3% (active) | -52.3% (active) |
| Cc1ccc(/C=C/c2nn3c(-c4ccco4)nnc3s2)cc1 | 92.9% | 99.2% | 97.1% | 102% | 89.5% | 112% | 114% | 103% |
| CC(=O)NC(C)(C)C(=O)N1CCC[C@H]1C(=O)NC(C)(C)C(=O)N[C@@H](C)C(=O)NC(C)(C)C(=O)N[C@@H](C)C(=O)N[C@@H](CCC(N)=O)C(=O)NC(C)(C)C(=O)N[C@H](C(=O)NC(C)(C)C(=O)NCC(=O)N[C@@H](CC(C)C)C(=O)NC(C)(C)C(=O)N1CCC[C@H]1C(=O)N[C@H](C(=O)NC(C)(C)C(=O)NC(C)(C)C(=O)N[C@@H](CCC(N)=O)C(=O)N[C@@H](CCC(N)=O)C(=O)N[C@H](CO)Cc1ccccc1)C(C)C)C(C)C | 55.7% [4.25 µM] | 23.5% [4.25 µM] | 71% [4.25 µM] | 91% [4.25 µM] | 17% [4.25 µM] | 67.7% [4.25 µM] | 70.3% [4.25 µM] | 98.2% [4.25 µM] |
| Cc1cn(-c2cc(NC(=O)c3cncc(C#Cc4cnc5ccc(O[C@H]6CCOC6)nn45)c3)cc(C(F)(F)F)c2)cn1 | 98.2% | 181% | 76.5% | 58.9% | 44.6% | 44.2% |  | 21.9% |

Reference: PubChem BioAssay (NCI)
